Results filed as inconclusive are left out. Activity calls are given as the source filed them. Rule for the calls: active = hit-call score of the fitted dose curve at least 0.9, where 1 is the maximum; inconclusive = response in the unintended direction; inactive = score below 0.9.
What follows are compounds tested against Bile acid receptor (Homo sapiens) (UniProt Q96RI1) (assay: ATG_FXR_TRANS: Attagene TRANS-FACTORIAL HepG2 Assay for Farnesoid X Receptor (FXR) (AID 2282979;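 note: hits raise reporter mRNA above DMSO so AC50 marks FXR activation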)). Conditions: HepG2 Attagene TRANS FXR-GAL4 reporter transcription.
Method in brief: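 Reporter transcripts from transfected HepG2 cells were measured 24 h after dosing, using RT-PCR with capillary electrophoresis of 6-FAM-labelled fragments. The read-out reflects activity of exogenous FXR-Gal4 chimera on GAL4-UAS units, with induction relative to DMSO.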

Chain of Bile acid receptor (Homo sapiens) (Q96RI1 whole entry, looked up, the tested form may be a part): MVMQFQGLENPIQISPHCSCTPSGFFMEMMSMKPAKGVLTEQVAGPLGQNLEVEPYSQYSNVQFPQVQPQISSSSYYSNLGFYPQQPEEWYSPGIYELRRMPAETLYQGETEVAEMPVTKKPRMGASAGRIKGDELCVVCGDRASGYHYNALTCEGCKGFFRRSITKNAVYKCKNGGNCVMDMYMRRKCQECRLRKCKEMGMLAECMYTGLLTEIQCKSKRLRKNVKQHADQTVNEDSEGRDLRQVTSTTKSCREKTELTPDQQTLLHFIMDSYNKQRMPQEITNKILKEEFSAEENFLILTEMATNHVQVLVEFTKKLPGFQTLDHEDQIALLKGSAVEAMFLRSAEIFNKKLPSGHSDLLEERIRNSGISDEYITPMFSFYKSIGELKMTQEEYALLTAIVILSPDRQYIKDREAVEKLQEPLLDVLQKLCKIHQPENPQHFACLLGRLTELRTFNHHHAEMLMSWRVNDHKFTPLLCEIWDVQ

outcome, inactive:
C=CC(C)C#N (stereo not drawn)
CCCCC(CC)COC(=O)c1ccc(O)cc1 (stereo not drawn)
CCOC(=O)[C@@H](C)Oc1ccc(Oc2nc3ccc(Cl)cc3o2)cc1
CC(C)(C)OC(=O)c1ccc(O)cc1
COc1cc(Cl)c(OC)cc1N
CN(C)CCOc1ccc(/C(=C(/CCCl)c2ccccc2)c2ccccc2)cc1
O=[N+]([O-])c1ccc(O)cc1C(F)(F)F
CCOC(=O)CC(C)O (stereo not drawn)
COC(=O)c1ccc(OC)cc1
COC(C)(C)CC(C)=O
CC(=O)O[C@H]1C[C@@H]2CC[C@@]1(C)C2(C)C
O=C(Nc1ccc2c(c1)Cc1ccccc1-2)C(F)(F)F
CC(=O)O[C@@H]1C[C@@H]2CC[C@@]1(C)C2(C)C
NCC1CCCC(CN)C1 (stereo not drawn)
CCCCCCCCSCCO
CCCCCCC(O)CCCCCCCCCCC(=O)O (stereo not drawn)
CCCCCCCCCCCC(=O)OC[C@@H](O)[C@H]1OC[C@H](O)[C@H]1O
CCc1cc(C(C)(C)C)c(O)c(C(C)(C)C)c1
C=CC(C)(O)CCC=C(C)C (stereo not drawn)
CCOC(=O)CN
CCC1(c2ccccc2)C(=O)NCNC1=O
CCc1cc(Cc2cc(CC)cc(C(C)(C)C)c2O)c(O)c(C(C)(C)C)c1
CC1(C)C(=O)N(Cl)C(=O)N1Br
Cc1cc(C)nc(NS(=O)(=O)c2ccc(N)cc2)n1
Cc1cc(=O)oc2cc(N(C)C)ccc12
CSc1c(Cl)c(Cl)c(Cl)c(Cl)c1Cl
C=C1CC[C@H](O)C/C1=C/C=C1\CCC[C@]2(C)[C@@H]([C@H](C)/C=C/[C@H](C)C(C)C)CC[C@@H]12
IC(I)I
CC1(C)O[C@@H]2C[C@H]3[C@@H]4CCC5=CC(=O)C=C[C@]5(C)[C@@]4(F)[C@@H](O)C[C@]3(C)[C@]2(C(=O)CO)O1
O=C(Nc1ccc([N+](=O)[O-])cc1)Nc1ccc([N+](=O)[O-])cc1 (tested in a mixture with another compound)
Cc1ccc(S(=O)(=O)Oc2ccc(N=Nc3ccc(-c4ccc(N=Nc5c(O)ccc6cc(S(=O)(=O)O)cc(S(=O)(=O)O)c56)c(C)c4)cc3C)cc2)cc1
CCCCCCCCCCCCN1CCCCCC1=O
CC1(C)C2=CCCC(C)(C)[C@]23CC[C@H]1C3
CCCCCCC(C)Nc1ccc(Nc2ccccc2)cc1 (stereo not drawn)
CCOC(=O)c1ccc(N)cc1
CC(C=O)Cc1ccc(C(C)(C)C)cc1 (stereo not drawn)

AC50, active:
CCC(Cl)C(Cl)C(Cl)CC(Cl)C(Cl)C(C)Cl (stereo not drawn) 11 µM
CC1C2CC(CC2C2CCCC(O)C2)C1(C)C (stereo not drawn) 58.4 µM

From PubChem BioAssay (EPA / NIEHS)
